Measured values from PubChem BioAssay (Tox21).
Records with an inconclusive call do not appear. Activity calls are given as the source filed them. Unless noted, the call rests on the fitted dose curve; in most records, active means well fitted curve in the direction sought with a large enough effect in the repeat runs; inconclusive means weak or mixed curves; inactive means no such curve, though single readings can be large; an effect the other way counts as inactive or inconclusive.

Tests used:
[1] = qHTS assay to identify aromatase inhibitors - cell viability counter screen (AID 743084);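 further: cells stimulated with testosterone during compound exposure; nearly all actives have a fitted effect of over 55% in size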
[2] = qHTS assay to identify small molecule that activate the aryl hydrocarbon receptor (AhR) signaling pathway - cell viability counter screen (AID 743086);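 further: HepG2 liver cells carrying the AhR DRE luciferase reporter; series mostly up to about 70 µM; nearly all actives have a fitted effect of over 45% in size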
Method in brief: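 Cytotoxicity counter screen: CellTiter-Fluor signal (30 min, 37 C) in 4000 HepG2 cells/well carrying the DRE-luciferase reporter, following 24 h compound exposure at 37 C.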

[3] = target: Peroxisome proliferator-activated receptor gamma (Homo sapiens) (UniProt P37231); experiment: qHTS assay to identify small molecule antagonists of the peroxisome proliferator-activated receptor gamma (PPARg) signaling pathway (AID 743191; calls by dose curve; further: series mostly up to about 63 µM; nearly all actives have a fitted effect of over 30% in size)
Sequence of Peroxisome proliferator-activated receptor gamma (Homo sapiens) (P37231 whole entry, looked up): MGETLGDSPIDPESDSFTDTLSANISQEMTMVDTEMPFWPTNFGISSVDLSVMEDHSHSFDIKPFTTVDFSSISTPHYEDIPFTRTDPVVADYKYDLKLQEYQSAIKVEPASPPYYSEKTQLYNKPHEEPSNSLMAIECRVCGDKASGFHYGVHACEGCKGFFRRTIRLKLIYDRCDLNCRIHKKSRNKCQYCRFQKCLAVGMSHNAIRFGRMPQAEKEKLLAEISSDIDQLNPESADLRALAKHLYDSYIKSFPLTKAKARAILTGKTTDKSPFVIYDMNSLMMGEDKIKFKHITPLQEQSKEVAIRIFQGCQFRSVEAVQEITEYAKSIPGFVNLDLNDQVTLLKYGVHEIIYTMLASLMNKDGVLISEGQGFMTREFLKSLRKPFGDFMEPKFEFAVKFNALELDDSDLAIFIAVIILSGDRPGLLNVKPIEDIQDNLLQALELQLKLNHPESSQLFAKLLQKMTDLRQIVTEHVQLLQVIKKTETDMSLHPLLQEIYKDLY
Method in brief: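 Beta-lactamase reporter under UAS control in HEK293H PPARg-bla cells; compound treatment 17 h at 37C. Read-out: fluorescence intensity after 1 h room-temperature incubation with LiveBLAzer B/G FRET substrate.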

[4] = qHTS assay to identify small molecule antagonists of the peroxisome proliferator-activated receptor gamma (PPARg) signaling pathway - cell viability counter screen (AID 743194); conditions: Potency: co-treated with 50 nM rosiglitazone unless noted; further: nearly all actives have a fitted effect of over 55% in size
Method in brief: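 Viability was measured as CellTiter-Glo luminescence in GeneBLAzer PPARg UAS-bla HEK293H cells. These cells had been exposed 17 h at 37 C to compounds together with rosiglitazone at 50 nM final, with the beta-lactamase readout taken in the same wells.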

[5] = qHTS assay for small molecule agonists of the antioxidant response element (ARE) signaling pathway - cell viability counter screen (AID 743203; calls by dose curve; further: nearly all actives have a fitted effect of over 55% in size)
Method in brief: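 ATP content via CellTiter-Glo luminescence served as the viability measure. Cells: ARE-bla HepG2, 2,000 per well. Exposure: 16 hrs, 37C/5% CO2.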

[6] = qHTS assay for small molecule activators of the heat shock response signaling pathway - cell viability counter screen (AID 743209); further: nearly all actives have a fitted effect of over 50% in size
Method in brief: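 Compounds dissolved in DMSO were added to overnight-plated HSE-bla HeLa cells and left 5 h at 37 C. Cell viability was quantified by luminescence using CellTiter-Glo.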

[7] = qHTS assay for small molecule activators of the heat shock response signaling pathway (AID 743210; active means well fitted activation curve with a large enough effect in the signal ratio in the repeat runs, with a control signal flat, not every such curve was filed as active; the % refers to the signal ratio;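 further: HeLa cells with beta-lactamase reporter driven by heat shock elements; series mostly up to about 63 µM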)
Method in brief: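 Fluorescence from a cleaved B/G FRET substrate (2.5 h, room temp) reports HSE-driven beta-lactamase in HeLa cells treated 5 h at 37 C with DMSO-dissolved compounds.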

[8] = qHTS assay to identify small molecule agonists of the peroxisome proliferator-activated receptor delta (PPARd) signaling pathway - cell viability counter screen (AID 743211); further: nearly all actives have a fitted effect of over 55% in size
Method in brief: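 Tox21 library compounds, delivered in DMSO, were incubated 17 h with PPARd-bla HEK293H cells; cytotoxicity was taken from CellTiter-Glo luminescence read 30 min after reagent addition.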

[9] = target: Peroxisome proliferator-activated receptor delta (Homo sapiens) (UniProt Q03181); experiment: qHTS assay to identify small molecule agonists of the peroxisome proliferator-activated receptor delta (PPARd) signaling pathway (AID 743212; calls by dose curve)
Sequence of Peroxisome proliferator-activated receptor delta (Homo sapiens) (Q03181 whole entry, looked up): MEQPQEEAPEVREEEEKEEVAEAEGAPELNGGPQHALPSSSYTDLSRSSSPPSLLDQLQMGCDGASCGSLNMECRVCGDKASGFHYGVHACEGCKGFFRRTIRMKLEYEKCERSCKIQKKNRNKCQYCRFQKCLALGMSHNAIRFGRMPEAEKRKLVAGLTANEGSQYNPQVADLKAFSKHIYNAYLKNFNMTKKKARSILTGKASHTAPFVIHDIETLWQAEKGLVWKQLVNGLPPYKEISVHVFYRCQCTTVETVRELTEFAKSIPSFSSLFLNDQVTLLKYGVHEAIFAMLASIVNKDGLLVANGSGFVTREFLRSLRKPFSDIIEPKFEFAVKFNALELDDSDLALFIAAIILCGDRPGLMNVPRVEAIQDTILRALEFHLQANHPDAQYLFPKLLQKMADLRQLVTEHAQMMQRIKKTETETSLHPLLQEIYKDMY
Method in brief: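 Steps: seed PPARd-bla HEK293H cells; incubate 5 h, 37 C, 5% CO2; add compounds in DMSO; incubate, 37 C; add LiveBLAzer B/G FRET substrate; hold 2 h at room temperature; measure fluorescence.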

[10] = target: Peroxisome proliferator-activated receptor delta (Homo sapiens) (UniProt Q03181); experiment: qHTS assay to identify small molecule antagonists of the peroxisome proliferator-activated receptor delta (PPARd) signaling pathway (AID 743215; active means well fitted inhibition curve with a large enough effect in the signal ratio in the repeat runs, not every such curve was filed as active; the % refers to the signal ratio;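 further: cells stimulated with agonist L165041 at 300 nM final during compound exposure; series mostly up to about 62 µM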)
Method in brief: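 Here, a reporter line (HEK293H, beta-lactamase under a UAS) measures PPARd signaling. Compounds are tested against agonist L165041 at 300 nM final concentration over 17 h at 37 C, with fluorescence read after substrate.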

[11] = qHTS assay to identify small molecule agonists of the farnesoid-X-receptor (FXR) signaling pathway - cell viability counter screen (AID 743218); further: nearly all actives have a fitted effect of over 45% in size
Method in brief: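 Quantitative HTS counter screen measuring ATP-based viability via CellTiter-Glo luminescence in HEK 293T cells carrying a UAS-driven beta-lactamase reporter, after 16 h compound exposure at 37 C.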

[12] = qHTS assay to identify small molecule antagonists of the farnesoid-X-receptor (FXR) signaling pathway - cell viability counter screen (AID 743221; active means well fitted cell-killing curve with a large enough effect in the repeat runs, not every such curve was filed as active; further: nearly all actives have a fitted effect of over 50% in size)
Method in brief: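 Cytotoxicity is taken from ATP luminescence (CellTiter-Glo, 30 min, room temperature) in FXR-bla HEK 293T cells previously incubated 16 h at 37 C with compound and chenodeoxycholic acid at 50 uM final.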

[13] = target: Vitamin D3 receptor (Homo sapiens) (UniProt P11473); experiment: qHTS assay to identify small molecule agonists of the vitamin D receptor (VDR) signaling pathway (AID 743222; calls by dose curve)
Sequence of Vitamin D3 receptor (Homo sapiens) (P11473 whole entry, looked up): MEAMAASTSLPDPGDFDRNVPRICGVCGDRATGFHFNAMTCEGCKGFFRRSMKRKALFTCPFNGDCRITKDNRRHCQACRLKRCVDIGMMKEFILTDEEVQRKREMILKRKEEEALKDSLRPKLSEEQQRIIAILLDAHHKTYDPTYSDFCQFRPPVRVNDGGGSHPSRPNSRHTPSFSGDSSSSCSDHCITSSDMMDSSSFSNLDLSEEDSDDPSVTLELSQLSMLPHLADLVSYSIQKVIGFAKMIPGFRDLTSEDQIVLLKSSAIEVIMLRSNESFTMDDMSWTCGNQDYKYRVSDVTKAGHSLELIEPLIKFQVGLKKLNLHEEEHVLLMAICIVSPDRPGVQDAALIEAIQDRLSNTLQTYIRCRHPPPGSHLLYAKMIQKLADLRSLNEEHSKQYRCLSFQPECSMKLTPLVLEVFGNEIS
Method in brief: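 Tox21 cell reporter format: VDR-bla line, 16 h compound exposure in 5% CO2 at 37C, then fluorescence intensity after 2 h with LiveBLAzer B/G FRET substrate.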

[14] = target: Vitamin D3 receptor (Homo sapiens) (UniProt P11473); experiment: qHTS assay to identify small molecule antagonists of the vitamin D receptor (VDR) signaling pathway (AID 743223; active means well fitted inhibition curve with a large enough effect in the signal ratio in the repeat runs, not every such curve was filed as active; the % refers to the signal ratio)
Method in brief: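 Quantitative HTS in VDR-bla reporter cells stimulated with 1alpha,25-dihydroxyvitamin D3, 3 nM final. Compound exposure 16 h, 37C, 5% CO2. Read-out: beta-lactamase FRET substrate fluorescence, 2 h RT.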

[15] = qHTS assay for small molecule agonists of the antioxidant response element (ARE) signaling pathway (AID 743202; active means well fitted activation curve with a large enough effect in the signal ratio in the repeat runs, not every such curve was filed as active; the % refers to the signal ratio)
Method in brief: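 Beta-lactamase reporter activity, read as fluorescence intensity, reflects ARE/Nrf2 pathway induction in HepG2 cells after 16 h compound exposure at 37 C; substrate loading was 2 h at room temperature.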

[16] = target: Bile acid receptor (Homo sapiens) (UniProt Q96RI1); experiment: qHTS assay to identify small molecule antagonists of the farnesoid-X-receptor (FXR) signaling pathway (AID 743217; active means well fitted inhibition curve with a large enough effect in the signal ratio in the repeat runs, not every such curve was filed as active; the % refers to the signal ratio)
Sequence of Bile acid receptor (Homo sapiens) (Q96RI1 whole entry, looked up): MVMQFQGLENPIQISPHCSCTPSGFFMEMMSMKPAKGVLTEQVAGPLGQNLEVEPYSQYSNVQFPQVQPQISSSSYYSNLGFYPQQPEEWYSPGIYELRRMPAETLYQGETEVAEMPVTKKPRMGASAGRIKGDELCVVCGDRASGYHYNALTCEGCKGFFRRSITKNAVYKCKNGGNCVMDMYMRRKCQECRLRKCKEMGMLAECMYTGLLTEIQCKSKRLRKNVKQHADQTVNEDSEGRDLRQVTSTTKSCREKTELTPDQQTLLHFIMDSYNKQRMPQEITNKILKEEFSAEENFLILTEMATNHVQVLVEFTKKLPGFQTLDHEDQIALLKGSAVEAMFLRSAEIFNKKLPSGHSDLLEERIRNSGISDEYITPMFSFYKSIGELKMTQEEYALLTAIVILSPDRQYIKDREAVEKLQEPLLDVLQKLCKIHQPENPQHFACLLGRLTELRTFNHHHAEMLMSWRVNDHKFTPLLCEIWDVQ
Method in brief: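 Test compounds are pin-transferred onto FXR-bla HEK 293T cells, then chenodeoxycholic acid is added at 50 uM final. After 16 h at 37 °C, LiveBLAzer B/G substrate is applied for 2 h at room temperature and fluorescence read.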

[17] = target: Bile acid receptor (Homo sapiens) (UniProt Q96RI1); experiment: qHTS assay to identify small molecule agonists of the farnesoid-X-receptor (FXR) signaling pathway (AID 743220; active means well fitted activation curve with a large enough effect in the signal ratio in the repeat runs, not every such curve was filed as active; the % refers to the signal ratio)
Method in brief: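 FXR-UAS-bla HEK 293T cells carrying a UAS-driven beta-lactamase reporter were plated for 5 h at 37C/5% CO2, then exposed to DMSO-dissolved Tox21 10K compounds for 16 h at 37C. A LiveBLAzer B/G FRET substrate was loaded for 2 h at room temperature before fluorescence reading.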

[18] = qHTS assay to identify small molecule antagonists of the peroxisome proliferator-activated receptor delta (PPARd) signaling pathway - cell viability counter screen (AID 743213); further: nearly all actives have a fitted effect of over 50% in size
Method in brief: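 PPARd-bla HEK293H cells (3000/well) got compound plus 300 nM L165041 agonist for 17 h at 37 C. Viability in the same wells came from CellTiter-Glo luminescence after 30 min at room temperature.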

[19] = target: Aryl hydrocarbon receptor (Homo sapiens) (UniProt P35869); experiment: qHTS assay to identify small molecule that activate the aryl hydrocarbon receptor (AhR) signaling pathway (AID 743085);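 further: HG2L7.5c1 human HepG2 liver cells with stably integrated DRE-driven firefly reporter; series mostly up to about 70 µM; nearly all actives have a fitted effect of over 15% in size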
Sequence of Aryl hydrocarbon receptor (Homo sapiens) (P35869 whole entry, looked up): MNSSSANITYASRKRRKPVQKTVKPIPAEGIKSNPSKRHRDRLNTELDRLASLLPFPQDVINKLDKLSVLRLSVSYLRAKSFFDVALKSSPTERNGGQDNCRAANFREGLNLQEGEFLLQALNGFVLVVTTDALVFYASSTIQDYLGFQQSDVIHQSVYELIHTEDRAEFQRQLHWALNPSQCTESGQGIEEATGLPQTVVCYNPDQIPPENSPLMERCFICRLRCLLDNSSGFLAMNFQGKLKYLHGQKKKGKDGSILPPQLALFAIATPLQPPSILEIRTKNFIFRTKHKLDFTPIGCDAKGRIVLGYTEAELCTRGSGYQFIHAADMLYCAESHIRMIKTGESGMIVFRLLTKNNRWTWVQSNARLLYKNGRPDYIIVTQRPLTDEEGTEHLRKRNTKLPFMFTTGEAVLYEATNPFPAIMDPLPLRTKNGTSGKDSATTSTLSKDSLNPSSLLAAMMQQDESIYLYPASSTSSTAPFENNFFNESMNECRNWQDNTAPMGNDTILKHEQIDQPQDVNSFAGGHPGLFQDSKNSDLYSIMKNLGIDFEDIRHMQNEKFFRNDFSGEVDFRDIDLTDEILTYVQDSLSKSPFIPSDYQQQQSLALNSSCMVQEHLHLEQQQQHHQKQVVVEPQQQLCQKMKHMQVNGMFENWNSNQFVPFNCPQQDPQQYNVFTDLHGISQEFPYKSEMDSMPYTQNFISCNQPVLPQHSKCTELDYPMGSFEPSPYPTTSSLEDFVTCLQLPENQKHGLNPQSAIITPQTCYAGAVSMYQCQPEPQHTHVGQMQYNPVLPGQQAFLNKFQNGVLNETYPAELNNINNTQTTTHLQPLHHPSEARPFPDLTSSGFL
Method in brief: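 A multiplexed format paired cell viability (CellTiter-Fluor fluorescence) with AhR-dependent luciferase output (ONE-Glo luminescence) in the same wells of HepG2 DRE-luc cells after 24 h compound exposure at 37C.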

[20] = target: Peroxisome proliferator-activated receptor gamma (Homo sapiens) (UniProt P37231); experiment: qHTS assay to identify small molecule agonists of the peroxisome proliferator-activated receptor gamma (PPARg) signaling pathway (AID 743094; active means well fitted activation curve with a large enough effect in the signal ratio in the repeat runs, not every such curve was filed as active; the % refers to the signal ratio)
Method in brief: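 Agonism was assessed in a beta-lactamase reporter system, HEK293H cells with a stably integrated UAS-bla construct under PPARg control; the 17 h treatment at 37C preceded a 1 h room-temperature FRET substrate read.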

Measured: Potency

CO[Si](CCCNCCN)(OC)OC
not listed: [15] | [16] | [17] | [18] | [19] | [20]
inactive: all other assays above

C=C(C)CC(C)(C)C
not listed: [1] | [3] | [6] | [9] | [10] | [18] | [19] | [20]
inactive: all other assays above

Brc1ccc(Oc2ccc(Br)cc2)cc1
not listed: [1] | [3] | [6] | [16] | [17] | [19] | [20]
inactive: all other assays above

OCC(CO)(CO)CO
not listed: [2] | [15] | [16] | [17] | [20]
inactive: all other assays above

O=[N+]([O-])c1ccccc1C(F)(F)F
not listed: [3] | [7] | [16] | [17] | [19]
inactive: all other assays above

OCCOCCOCCOCCOCCO
inactive: [1] | [2] | [4] | [5] | [7] | [8] | [18] | [11] | [12] | [13] | [14]

CC[N+](CC)(CC(=O)Nc1c(C)cccc1C)Cc1ccccc1
inactive: [1] | [20] | [3] | [4] | [15] | [5] | [6] | [8] | [18] | [11] | [12]

C1CCCNCC1
not listed: [2] | [3] | [6] | [13] | [14] | [16] | [17] | [20]
inactive: all other assays above

CCCCCCC(=O)O
not listed: [2] | [3] | [15] | [18] | [20]
inactive: all other assays above
